Where “and” joins values, the source holds several entries; their conditions need not be identical. Identical values can stand only once. Results filed as inconclusive are left out. Calls of active or inactive are those of the source. Unless noted, the call rests on the fitted dose curve.

The nature of the first assay: qHTS assay for small molecule activators of the p53 signaling pathway (AID 651743; active means well fitted activation curve with a large enough effect in the signal ratio, not every such curve was filed as active; the % refers to the signal ratio; further: potency means the concentration at half of the fitted maximal effect; on activation: % of control where 0% means no effect). The conditions noted are these: HCT-116 p53RE-bla, beta-lactamase FRET ratio, 16 h; activation: stronger effect = higher value. In outline: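 Read-out is fluorescence intensity from the LiveBLAzer B/G FRET substrate, added for 2 hours at room temperature after HCT-116 p53RE-bla cells had been incubated with compounds for 16 hours at 37 C.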
(In qHTS, concentration-response curves come from the screen itself.)
In the case of `Cc1cn([C@H]2C[C@H](N=[N+]=[N-])[C@@H](CO)O2)c(=O)[nH]c1=O`, the activation was 7.41% (inactive) and -3.71% (inactive).

On to `CC(C)(Oc1ccc(C2CC2(Cl)Cl)cc1)C(=O)O` (stereo not drawn), for which the activation is -1.02% (inactive).

With `Cn1c(=O)c2c(ncn2C)n(C)c1=O`, the activation is -3.61% (inactive) and -3.49% (inactive).

`C[C@](N)(Cc1ccc(O)c(O)c1)C(=O)O`: the activation is -5.22% (inactive).

Regarding `Cn1c(=O)c2[nH]cnc2n(C)c1=O`, the activation was 0.514% (inactive).

Take `O=c1c(-c2ccc(O)cc2)coc2cc(O)cc(O)c12`: the activation is 12.7% (inactive) and 14.1% (inactive).

Regarding `O=C(CCCN1CCC(O)(c2ccc(Cl)cc2)CC1)c1ccc(F)cc1`, the activation was 0.976% (inactive).

As for `COc1ccc2c(c1)c(CC(=O)O)c(C)n2C(=O)c1ccc(Cl)cc1`, the activation was -7.78% (inactive) and -10.3% (inactive).

For `O=C(Nc1ccc([N+](=O)[O-])cc1Cl)c1cc(Cl)ccc1O`, the Potency was 0.891 µM (active).

For `COc1ccc2[nH]cc(CCNC(C)=O)c2c1`, the activation is -4% (inactive) and -3.68% (inactive) and -2.3% (inactive).

For `CCOC(=O)C(C)(C)Oc1ccc(Cl)cc1`, the activation was 3.33% (inactive).

As for `CC(C)Cc1ccc(C(C)C(=O)O)cc1` (stereo not drawn), the activation was -2.52% (inactive).

`NS(=O)(=O)c1cc2c(cc1Cl)NCNS2(=O)=O`: the activation is -0.393% (inactive) and 4.88% (inactive).

For the compound `Nc1ccn([C@H]2CC[C@@H](CO)O2)c(=O)n1`, the activation was -0.413% (inactive) and 2.91% (inactive).

For `NCCS(=O)(=O)O`, the activation is -1.87% (inactive).

`Nc1c2c(nc3ccccc13)CCCC2`: the activation is 1% (inactive).

Take `CCC1(c2ccccc2)C(=O)NCNC1=O`: the activation was -3.22% (inactive) and -3.23% (inactive).

Turning to `COc1ccc(CCN(C)CCCC(C#N)(c2ccc(OC)c(OC)c2)C(C)C)cc1OC` (stereo not drawn), the activation was -2.6% (inactive).

A further assay is described as follows: qHTS assay for small molecule activators of the nuclear factor-kappa B (NF-kB) signaling pathway (AID 651749; active means well fitted activation curve with a large enough effect in the signal ratio; the % refers to the signal ratio; further: % of control where 0% means no effect). The conditions noted are these: NF-kB-bla ME-180 cells, beta-lactamase FRET ratio, 16 h; stronger effect = higher value. In outline: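 Readout: beta-lactamase reporter driven by an NF-kB response element, detected fluorescently as loss of FRET. Cells were the ME-180 line, treated 16 hr at 37C with pin-transferred compound.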
`Cc1cn([C@H]2C[C@H](N=[N+]=[N-])[C@@H](CO)O2)c(=O)[nH]c1=O`: the activation was 0.977% (inactive) and -0.0662% (inactive).

With `CC(C)(Oc1ccc(C2CC2(Cl)Cl)cc1)C(=O)O` (stereo not drawn), the activation is 1.65% (inactive).

Regarding `C[C@](N)(Cc1ccc(O)c(O)c1)C(=O)O`, the activation was 0.934% (inactive).

In the case of `Cn1c(=O)c2[nH]cnc2n(C)c1=O`, the activation is 0.41% (inactive).

For the compound `O=c1c(-c2ccc(O)cc2)coc2cc(O)cc(O)c12`, the activation is 3.3% (inactive) and 4.88% (inactive).

Consider `N[C@@H](Cc1c[nH]c2ccc(O)cc12)C(=O)O`, for which the activation is 0.166% (inactive).

As to `Cn1cnc2c1c(=O)[nH]c(=O)n2C`, the activation was -2.65% (inactive).

`Cc1ccc(-c2cc(C(F)(F)F)nn2-c2ccc(S(N)(=O)=O)cc2)cc1`: the activation was -1.1% (inactive).

With `O=C(Nc1ccc([N+](=O)[O-])cc1Cl)c1cc(Cl)ccc1O`, the activation is -2.6% (inactive).

In the case of `COc1ccc2[nH]cc(CCNC(C)=O)c2c1`, the activation was -0.27% (inactive) and 0.655% (inactive) and 0.179% (inactive).

For `COc1cc2c(c(OC)c1OC)-c1ccc(OC)c(=O)cc1[C@@H](NC(C)=O)CC2`, the activation was 2.95% (inactive) and 1.58% (inactive) and 1.39% (inactive).

`CCOC(=O)C(C)(C)Oc1ccc(Cl)cc1`: the activation is -3.61% (inactive).

As for `CC(C)Cc1ccc(C(C)C(=O)O)cc1` (stereo not drawn), the activation was -1.23% (inactive).

In the case of `Clc1ccc(C(c2ccccc2Cl)C(Cl)Cl)cc1` (stereo not drawn), the activation is 2.3% (inactive).

On to `Nc1ccn([C@H]2CC[C@@H](CO)O2)c(=O)n1`, for which the activation was -0.557% (inactive) and 0.274% (inactive).

With `CCC1(c2ccccc2)C(=O)NCNC1=O`, the activation is 0.499% (inactive) and -0.837% (inactive).

Turning to `CC#C[C@]1(O)CC[C@H]2[C@@H]3CCC4=CC(=O)CCC4=C3[C@@H](c3ccc(N(C)C)cc3)C[C@@]21C`, the activation was 4.11% (inactive).

A further assay in a line: qHTS assay for small molecule disruptors of the mitochondrial membrane potential - 1 hr assay (AID 651754). Further: nearly all actives have a fitted effect of over 35% in size. Further: potency means the concentration at half of the fitted maximal effect. The conditions noted are these: series mostly up to 92.2 µM. In a few lines: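 HepG2 cells, attached overnight, were exposed to compound for 1 hr at 37C, then stained 30 min with a potentiometric dye. Ratio of red aggregate (590nm) to green monomer (535nm) fluorescence reports membrane potential; collapse shifts signal toward green.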
As to `O=c1c(-c2ccc(O)cc2)coc2cc(O)cc(O)c12`, the Potency was 5.96 µM (active).

As for `Cc1ccc(-c2cc(C(F)(F)F)nn2-c2ccc(S(N)(=O)=O)cc2)cc1`, the Potency was 42.2 µM (active).

With `CC(C)NCC(O)c1ccc(O)c(O)c1` (stereo not drawn), the Potency result was “inactive”.

For `COc1cc2c(c(OC)c1OC)-c1ccc(OC)c(=O)cc1[C@@H](NC(C)=O)CC2`, the Potency entry was “inactive”.

Turning to `Clc1ccc(C(c2ccccc2Cl)C(Cl)Cl)cc1` (stereo not drawn), the Potency was 29.8 µM (active).

As to `NCCS(=O)(=O)O`, the Potency entry was “inactive”.

A short description of the next assay: qHTS assay for small molecule disruptors of the mitochondrial membrane potential - 5 hr assay (AID 651755). Further: nearly all actives have a fitted effect of over 40% in size. Further: potency means the concentration at half of the fitted maximal effect. The conditions noted are these: JC-1-type ratio dye; series mostly up to 92.2 µM. In a few lines: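 HepG2, 2,000 cells/well, overnight attach; cpd or DMSO 5 hr, 37C/5% CO2; Mito-MPS 30 min 37C; fluor 490/535 + 540/590 nm.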
On to `O=c1c(-c2ccc(O)cc2)coc2cc(O)cc(O)c12`, for which the Potency was 7.5 µM (active).

Regarding `N[C@@H](Cc1c[nH]c2ccc(O)cc12)C(=O)O`, the Potency entry is “inactive”.

`Cc1ccc(-c2cc(C(F)(F)F)nn2-c2ccc(S(N)(=O)=O)cc2)cc1`: the Potency was 42.2 µM (active).

Take `CC(C)NCC(O)c1ccc(O)c(O)c1` (stereo not drawn): the Potency result was “inactive”.

For the compound `COc1cc2c(c(OC)c1OC)-c1ccc(OC)c(=O)cc1[C@@H](NC(C)=O)CC2`, the Potency result is “inactive”.

On to `Clc1ccc(C(c2ccccc2Cl)C(Cl)Cl)cc1` (stereo not drawn), for which the Potency is 37.6 µM (active).

`NCCS(=O)(=O)O`: the Potency entry is “inactive”.

For the origin of these results see PubChem BioAssay (NCATS).
